In PubChem BioAssay (Tox21):
Records with an inconclusive call do not appear. A call without a number means that no potency is given here. Activity calls are given as the source filed them. Unless noted, calls follow the shape of the dose curve; as a rule, active = well fitted curve in the direction sought with a large enough effect in the repeat runs; inconclusive = weak or mixed curves; inactive = no such curve, though single readings can be large; an effect the other way counts as inactive or inconclusive.

Key:
[1] = qHTS assay to test for compound auto fluorescence at 535 nm (green) in HEK293 cells (AID 720680)
[2] = qHTS assay to test for compound auto fluorescence at 460 nm (blue) in HEK293 cell free culture (AID 720681)
How it was run: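 Blue fluorescence (Ex 405/Em 460 nm, triamterene-equivalent) was read immediately after pin transfer of compound or DMSO into medium (DMEM, 10% FBS) without cells.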

[3] = qHTS assay to test for compound auto fluorescence at 535 nm (green) in HEK293 cell free culture (AID 720682)
How it was run: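 Green-channel intensity (Ex/Em 485/535 nm) was recorded from compound-treated wells containing only DMEM with 10% FBS. Fluorescein provided the equivalency standard.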

[4] = qHTS assay to test for compound auto fluorescence at 590 nm (red) in HEK293 cell free culture (AID 720683)
How it was run: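 Red-channel autofluorescence of compounds in culture medium (DMEM, 10% FBS), no cells, measured at 540/590 nm. Rose Bengal sodium is the reference fluorophore for equivalence.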

[5] = qHTS assay to test for compound auto fluorescence at 460 nm (blue) in HepG2 cell free culture (AID 720685)
How it was run: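 Cell-free plates of MEM plus 10% FBS received 23 nL compound or DMSO vehicle; blue-channel (405/460 nm) intensity scored against triamterene as reference fluorophore.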

[6] = qHTS assay to test for compound auto fluorescence at 535 nm (green) in HepG2 cell free culture (AID 720686)
[7] = qHTS assay to test for compound auto fluorescence at 460 nm (blue) in HepG2 cells (AID 720687)
How it was run: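 Blue-channel autofluorescence (Ex/Em 405/460 nm, triamterene-equivalent) was measured after 1 hr compound exposure at 37 C, 5% CO2. Cells were HepG2, plated overnight at 37 C in MEM plus 10% FBS.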

[8] = target: Glucocorticoid receptor (Homo sapiens) (UniProt P04150); test: qHTS assay to identify small molecule agonists of the glucocorticoid receptor (GR) signaling pathway (AID 720691; active = well fitted activation curve with a large enough effect in the signal ratio in the repeat runs, not every such curve was filed as active; the % refers to the signal ratio)
How it was run: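 Agonist-mode qHTS in HeLa cells stably expressing a glucocorticoid-response-element beta-lactamase reporter. Fluorescence intensity read with FRET substrate (2 h, room temperature) after 18 h compound treatment at 37 C.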

[9] = qHTS assay to identify small molecule antagonists of the glucocorticoid receptor (GR) signaling pathway - cell viability counter screen (AID 720693); also: nearly all actives have a fitted effect of over 55% in size
[10] = qHTS assay for identifying genotoxic compounds that show differential cytotoxicity against isogenic chicken DT40 cell lines with known DNA damage response pathways - wild type cell line (AID 743012); also: nearly all actives have a fitted effect of over 60% in size; also: potency is read from the fitted curve at half-maximal effect
How it was run: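 Viability by ATP luminescence (CellTiter-Glo, 30 min RT) after 40 h compound treatment at 37 C/5% CO2, using 300 parental DNA repair-proficient DT40 cells per well.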

[11] = qHTS assay for identifying genotoxic compounds that show differential cytotoxicity against isogenic chicken DT40 cell lines with known DNA damage response pathways - Rev3 mutant cell line (AID 743014); also: nearly all actives have a fitted effect of over 55% in size; also: potency is read from the fitted curve at half-maximal effect
[12] = qHTS assay for identifying genotoxic compounds that show differential cytotoxicity against isogenic chicken DT40 cell lines with known DNA damage response pathways - Rad54/Ku70 mutant cell line (AID 743015); also: nearly all actives have a fitted effect of over 60% in size; also: potency is read from the fitted curve at half-maximal effect
[13] = qHTS assay to identify small molecule antagonists of the androgen receptor (AR) signaling pathway using the MDA cell line - cell viability counter screen (AID 743041; also: nearly all actives have a fitted effect of over 45% in size)
How it was run: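 Viability read by CellTiter-Fluor fluorescence in the same wells as the antagonist screen, added after 15.5 h of a 16 h, 37C exposure. Human breast carcinoma MDA-kb2 AR-luc cells, compounds co-dosed with agonist R1881.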

[14] = target: Glucocorticoid receptor (Homo sapiens) (UniProt P04150); test: qHTS assay to identify small molecule antagonists of the glucocorticoid receptor (GR) signaling pathway (AID 720692; active = well fitted inhibition curve with a large enough effect in the signal ratio in the repeat runs, not every such curve was filed as active; the % refers to the signal ratio)
How it was run: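 Inhibition of dexamethasone-driven (5 nM final) beta-lactamase expression was measured in GRE-reporter HeLa cells over 18 h at 37C. Fluorescence was read after 2 h with the B/G FRET substrate at room temperature.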

[15] = qHTS assay to identify small molecule antagonists of the androgen receptor (AR) signaling pathway - cell viability counter screen (AID 743033; also: nearly all actives have a fitted effect of over 45% in size)
[16] = qHTS assay to identify small molecule antagonists of the thyroid receptor (TR) signaling pathway - cell viability counter screen (AID 743064); also: nearly all actives have a fitted effect of over 50% in size
How it was run: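 In rat pituitary GH3.TRE-Luc reporter cells co-exposed to compound and 1 nM T3 for 23.5 h, cytotoxicity was assessed with CellTiter-Fluor in the same wells, read by fluorescence.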

[17] = qHTS assay to test for compound auto fluorescence at 590 nm (red) in HepG2 cell free culture (AID 720684)
How it was run: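 Cell-free; medium MEM + 10% FBS; compound or DMSO added by pintool; read Ex 540/Em 590 nm; Rose Bengal sodium as red reference fluorophore.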

[18] = qHTS assay to identify small molecule antagonists of the thyroid receptor (TR) signaling pathway (AID 743065); also: series mostly up to about 70 µM; nearly all actives have a fitted effect of over 55% in size
How it was run: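 Antagonism measured as loss of luciferase signal in GH3 cells stably carrying a TRE-luciferase reporter, co-treated with compound and T3 (1 nM final) for 23.5 h at 37 C. Viability was read in the same well by CellTiter-Fluor.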

Glucocorticoid receptor (Homo sapiens), sequence (P04150 whole entry, looked up): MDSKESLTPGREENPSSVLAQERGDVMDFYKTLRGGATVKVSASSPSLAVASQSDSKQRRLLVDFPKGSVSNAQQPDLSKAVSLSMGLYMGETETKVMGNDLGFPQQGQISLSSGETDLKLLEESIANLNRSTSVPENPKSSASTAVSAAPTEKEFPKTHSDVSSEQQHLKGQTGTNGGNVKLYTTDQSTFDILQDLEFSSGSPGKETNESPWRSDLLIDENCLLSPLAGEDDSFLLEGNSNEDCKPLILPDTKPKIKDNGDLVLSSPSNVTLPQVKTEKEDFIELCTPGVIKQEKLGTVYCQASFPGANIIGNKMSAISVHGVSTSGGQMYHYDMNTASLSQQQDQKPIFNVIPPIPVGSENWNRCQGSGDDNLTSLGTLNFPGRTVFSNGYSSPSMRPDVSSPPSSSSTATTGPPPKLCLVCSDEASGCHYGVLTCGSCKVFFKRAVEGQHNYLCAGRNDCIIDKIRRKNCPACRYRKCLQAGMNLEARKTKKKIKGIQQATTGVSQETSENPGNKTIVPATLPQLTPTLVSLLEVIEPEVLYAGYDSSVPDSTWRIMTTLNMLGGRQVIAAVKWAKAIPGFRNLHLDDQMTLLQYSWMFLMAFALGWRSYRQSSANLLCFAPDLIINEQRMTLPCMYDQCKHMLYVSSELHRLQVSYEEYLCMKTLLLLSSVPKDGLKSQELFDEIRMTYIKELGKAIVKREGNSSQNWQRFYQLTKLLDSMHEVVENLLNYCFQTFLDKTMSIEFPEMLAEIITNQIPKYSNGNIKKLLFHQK

SMILES | outcome [1] | Potency [2] | outcome [3] | outcome [4] | Potency [5] | outcome [6] | Potency [7] | Potency [8] | Potency [9] | Potency [10] | Potency [11] | Potency [12] | Potency [13] | Potency [14] | Potency [15] | Potency [16] | outcome [17] | Potency [18]
CCN(CC)CCOc1ccc2c(c1)C(=O)c1cc(OCCN(CC)CC)ccc1-2 | inactive | inactive | inactive | inactive | inactive | inactive | inactive | inactive | inactive | 5.31 µM (active) | 2.66 µM (active) | 5.96 µM (active) | inactive | – | – | – | – | –
O=S1(=O)c2cccc3cccc(c23)N1CCCN1CCN(c2ccc(F)cc2)CC1 | inactive | inactive | inactive | inactive | inactive | inactive | inactive | inactive | inactive | 18.8 µM (active) | 23.7 µM (active) | 23.7 µM (active) | – | inactive | inactive | inactive | – | –
O=C(Cl)c1ccc([N+](=O)[O-])cc1 | inactive | inactive | – | inactive | inactive | inactive | inactive | inactive | inactive | inactive | inactive | inactive | inactive | inactive | inactive | inactive | inactive | –
CC(=O)/C=C/C1C(C)=CCCC1(C)C (configuration not stated) | inactive | inactive | inactive | inactive | inactive | inactive | inactive | – | inactive | – | inactive | inactive | inactive | – | – | inactive | – | inactive
Oc1ccc(Sc2ccc(O)cc2)cc1 | inactive | inactive | inactive | inactive | inactive | inactive | inactive | inactive | inactive | – | – | – | – | inactive | inactive | – | – | –
C1=Cc2ccccc2C1 | inactive | inactive | inactive | inactive | inactive | inactive | inactive | – | inactive | inactive | inactive | inactive | inactive | – | – | inactive | – | inactive
CCCCCCCCCC=O | inactive | inactive | inactive | inactive | inactive | inactive | inactive | inactive | inactive | inactive | inactive | inactive | inactive | – | inactive | inactive | – | inactive
c1ccc(CNCc2ccccc2)cc1 | inactive | inactive | inactive | inactive | inactive | inactive | inactive | inactive | inactive | 54.5 µM (active) | 30.6 µM (active) | 43.3 µM (active) | inactive | – | – | inactive | – | –
